Inconclusive results are not listed. Unless noted, the call rests on the fitted dose curve; in most records, active means well fitted curve in either direction with a large enough effect (not every such curve was filed as active); inconclusive means small, poorly fitted or top-dose-only effect, or another doubt; inactive means flat fitted curve, though single readings scatter.
System: not listed separately
Experiment: Stat Signaling Pathway (AID 446);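 further: ME-180 cervical cancer cells given 40 pM IL-6 alongside compound; SIE-controlled beta-lactamase reporter measured as 460/530 nm FRET emission ratio; on the % scale 0 is the no-effect control and ±100 the full control effect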
Details: ME-180 SIE beta-lactamase reporter, IL-6 stimulated, 5 h; at 17.2 µM (top of the series) unless noted
Procedure, shortened: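 ME-180 SIE-bla cells; overnight plating; cpd + IL-6 40 pM, 5 h, 37 C; LiveBLAzer 2.5 h RT; 460/530 nm emission ratio. Normalized to 300 pM IL-6 and 125 nM JAK inhibitor controls.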

activity, negative = inhibition, inactive:
COc1cc(S(=O)(=O)N2CCN(C)CC2)c(OC)cc1Br 3.25%
COCCOC(=O)c1c(C)nc(SCC(=O)Nc2ccc(OC)cc2)c(C#N)c1-c1ccco1 -16.8%
Cc1ccc(N2C(=O)C3ON(c4ccccc4)C(c4ccncc4)C3C2=O)c(C)c1 (stereo not drawn) 0.652%
Cc1nc(-c2c(-c3ccc(O)cc3O)noc2C(F)(F)F)cs1 -18.8%
CC(=O)O[C@@]12CO[C@@H]1C[C@H](O)[C@@]1(C)C(=O)[C@H](O)C3=C(C)[C@@H](OC(=O)[C@H](O)[C@@H](NC(=O)OC(C)(C)C)c4ccccc4)C[C@](O)([C@@H](OC(=O)c4ccccc4)[C@H]21)C3(C)C -5.76%
CCC(=NC(CC)CO)C1=C(O)CC(C)(C)CC1=O (stereo not drawn) 12.8%
CSc1nc(NC(C)=O)nc(C)c1Cl 3.48%
Cc1cccc(-c2nnc3n2N=C(c2ccccc2)CS3)c1 -6.13%
COc1ccc(NCc2cc3ccccc3[nH]c2=O)cc1 1.46%
CC(C)CN1C(=O)NC(NC(=O)c2cccnc2)(C(F)(F)F)C1=O (stereo not drawn) -1.02%
COc1cc([C@@H]2[C@H]3CN(C)CC=C3C(C#N)=C(N)C2(C#N)C#N)cc2c1OCO2 10.9%
COc1ccc(OC)c(C2C(C(=O)c3sc(C)nc3C)=C(O)C(=O)N2CCN2CCOCC2)c1 (stereo not drawn) -1.07%
CC1(C)CC(NC(=O)C23CCC(C)(/C(=N/O)C2)C3(C)C)CC(C)(C)N1 (stereo not drawn) 0.446%
COC(=O)/C=c1/s/c(=C(/C#N)C(=O)N2CCOCC2)n(-c2ccccc2)c1=O -9.79%
COC(=O)CN(c1nc(C)cc(OC)n1)S(=O)(=O)c1ccccc1 8.46%
CCn1nc(NC(=O)c2ccco2)c2cc3ccccc3nc21 -7.47%
COc1ccc(/C(O)=C2\C(=O)C(=O)N(CCN(C)C)C2c2cccc(OC)c2OC)cc1 (stereo not drawn) 11.6%
Nc1ncnc2nc(SCc3ccccc3)[nH]c12 -9.74%
C=CCc1c(C)c(C#N)c2nc3ccccc3n2c1N1CCN(C)CC1 3.98%
NC(=O)C1CCN(C2OC(=O)c3ccccc32)CC1 (stereo not drawn) 10.3%
O=C(CN1C(=O)c2ccccc2C1=O)NCc1ccncc1 5.8%
C=CCN(C(=O)CCC(=O)O)C1CC(=O)N(c2ccc(OC)cc2)C1=O (stereo not drawn) 5.71%
CCOC(=O)CSC1=C(C#N)C(c2ccc(OC)cc2)C2=C(CC(C)(C)CC2=O)N1 (stereo not drawn) -4.41%
Nc1nc2n(n1)C(c1cccs1)CC(c1ccc(Br)cc1)N2 (stereo not drawn) 4.42%
Cc1ccc(C(=O)C2=C(O)C(=O)N(c3ncccn3)C2c2cccc(Cl)c2)o1 (stereo not drawn) -7.64%
COc1cccc(C2C(C(=O)c3sc(C)nc3C)=C(O)C(=O)N2CCN2CCOCC2)c1OC (stereo not drawn) 7.97%
COc1ccc(C(=O)N2CCCC(c3ccccc3)C2)cc1 (stereo not drawn) 2.57%
FC(F)(F)c1cccc(N2CCc3cn[nH]c32)c1 -1.19%
COc1cccc(C2/C(=C(\O)c3ccc4c(c3)OCCO4)C(=O)C(=O)N2CCN(C)C)c1 (stereo not drawn) 9.63%
COc1ccc(C2/C(=C(/O)c3ccccc3)C(=O)C(=O)N2c2ncccn2)cc1OC (stereo not drawn) -0.726%
Cn1ncc(N=Cc2ccccc2O)c1C(=O)N1CCOCC1 -4.13%
CC(=O)N/C(=N/c1nc(C)cc(C)n1)Nc1ccc(NC(C)=O)cc1 -1.02%
CSCCC(CO)NC(=O)OCc1ccccc1 (stereo not drawn) 2.15%
COCCCN1C(=O)C(O)=C(C(=O)c2ccco2)C1c1ccc(Br)cc1 (stereo not drawn) -8.56%
CCOC(=O)c1c(C(C#N)C#N)cc(C)nc1C 1.48%
C/C=C/c1ccccc1OCc1ccc(C(=O)O)o1 -2.17%
Nc1nnnn1/N=C/c1ccccn1 -2.26%
CCOc1ccc(N=C2C(=O)N(CN3CCOCC3)c3ccccc32)cc1 -3%
COc1nc(NS(=O)(=O)c2ccc(C)cc2)nc(C)c1Cl -5.69%

Target: Glucocorticoid receptor (Homo sapiens) (UniProt P04150)
Experiment: GR-GFP Redistribution (AID 450;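 active means compounds whose dose series gives a full or clear partial fitted curve of increased nuclear translocation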; further: potency means the concentration at half of the fitted maximal effect)
Details: U2OS GR-GFP nuclear translocation, laser cytometry, 2 h; series mostly up to 20.6 µM

Chain of Glucocorticoid receptor (Homo sapiens) (P04150 whole entry, looked up): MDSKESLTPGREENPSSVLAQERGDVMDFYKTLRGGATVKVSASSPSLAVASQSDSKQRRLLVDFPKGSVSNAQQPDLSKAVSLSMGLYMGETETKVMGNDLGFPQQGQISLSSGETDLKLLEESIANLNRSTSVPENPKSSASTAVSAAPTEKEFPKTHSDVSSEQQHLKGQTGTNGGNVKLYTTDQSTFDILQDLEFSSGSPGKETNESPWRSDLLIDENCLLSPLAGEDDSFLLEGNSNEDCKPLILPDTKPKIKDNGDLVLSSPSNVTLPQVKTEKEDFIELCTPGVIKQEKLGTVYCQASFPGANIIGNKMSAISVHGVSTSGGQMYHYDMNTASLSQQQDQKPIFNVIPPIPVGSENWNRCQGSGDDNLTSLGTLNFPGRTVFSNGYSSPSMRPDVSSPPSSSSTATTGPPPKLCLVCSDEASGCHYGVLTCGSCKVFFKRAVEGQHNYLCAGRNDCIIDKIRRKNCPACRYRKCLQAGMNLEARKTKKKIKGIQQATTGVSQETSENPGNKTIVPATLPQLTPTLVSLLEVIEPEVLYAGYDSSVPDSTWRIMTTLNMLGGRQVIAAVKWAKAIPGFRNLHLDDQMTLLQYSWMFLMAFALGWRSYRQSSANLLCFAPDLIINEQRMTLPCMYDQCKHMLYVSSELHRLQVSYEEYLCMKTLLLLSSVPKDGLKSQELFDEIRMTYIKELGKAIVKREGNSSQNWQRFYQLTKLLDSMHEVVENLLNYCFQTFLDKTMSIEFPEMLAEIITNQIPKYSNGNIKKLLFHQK

Potency, inactive:
COc1cc(S(=O)(=O)N2CCN(C)CC2)c(OC)cc1Br > 20.6 µM
COCCOC(=O)c1c(C)nc(SCC(=O)Nc2ccc(OC)cc2)c(C#N)c1-c1ccco1 > 20.6 µM
Cc1ccc(N2C(=O)C3ON(c4ccccc4)C(c4ccncc4)C3C2=O)c(C)c1 (stereo not drawn) > 20.6 µM
Cc1nc(-c2c(-c3ccc(O)cc3O)noc2C(F)(F)F)cs1 > 20.6 µM
CC(=O)O[C@@]12CO[C@@H]1C[C@H](O)[C@@]1(C)C(=O)[C@H](O)C3=C(C)[C@@H](OC(=O)[C@H](O)[C@@H](NC(=O)OC(C)(C)C)c4ccccc4)C[C@](O)([C@@H](OC(=O)c4ccccc4)[C@H]21)C3(C)C > 20.6 µM
CCC(=NC(CC)CO)C1=C(O)CC(C)(C)CC1=O (stereo not drawn) > 20.6 µM
CSc1nc(NC(C)=O)nc(C)c1Cl > 20.6 µM
Cc1cccc(-c2nnc3n2N=C(c2ccccc2)CS3)c1 > 20.6 µM
COc1ccc(NCc2cc3ccccc3[nH]c2=O)cc1 > 20.6 µM
CC(C)CN1C(=O)NC(NC(=O)c2cccnc2)(C(F)(F)F)C1=O (stereo not drawn) > 20.6 µM
COc1cc([C@@H]2[C@H]3CN(C)CC=C3C(C#N)=C(N)C2(C#N)C#N)cc2c1OCO2 > 20.6 µM
COc1ccc(OC)c(C2C(C(=O)c3sc(C)nc3C)=C(O)C(=O)N2CCN2CCOCC2)c1 (stereo not drawn) > 20.6 µM
CC1(C)CC(NC(=O)C23CCC(C)(/C(=N/O)C2)C3(C)C)CC(C)(C)N1 (stereo not drawn) > 20.6 µM
COC(=O)/C=c1/s/c(=C(/C#N)C(=O)N2CCOCC2)n(-c2ccccc2)c1=O > 20.6 µM
COC(=O)CN(c1nc(C)cc(OC)n1)S(=O)(=O)c1ccccc1 > 20.6 µM
CCn1nc(NC(=O)c2ccco2)c2cc3ccccc3nc21 > 20.6 µM
COc1ccc(/C(O)=C2\C(=O)C(=O)N(CCN(C)C)C2c2cccc(OC)c2OC)cc1 (stereo not drawn) > 20.6 µM
Nc1ncnc2nc(SCc3ccccc3)[nH]c12 > 20.6 µM
C=CCc1c(C)c(C#N)c2nc3ccccc3n2c1N1CCN(C)CC1 > 20.6 µM
NC(=O)C1CCN(C2OC(=O)c3ccccc32)CC1 (stereo not drawn) > 20.6 µM
O=C(CN1C(=O)c2ccccc2C1=O)NCc1ccncc1 > 20.6 µM
C=CCN(C(=O)CCC(=O)O)C1CC(=O)N(c2ccc(OC)cc2)C1=O (stereo not drawn) > 20.6 µM
CCOC(=O)CSC1=C(C#N)C(c2ccc(OC)cc2)C2=C(CC(C)(C)CC2=O)N1 (stereo not drawn) > 20.6 µM
Nc1nc2n(n1)C(c1cccs1)CC(c1ccc(Br)cc1)N2 (stereo not drawn) > 20.6 µM
Cc1ccc(C(=O)C2=C(O)C(=O)N(c3ncccn3)C2c2cccc(Cl)c2)o1 (stereo not drawn) > 20.6 µM
COc1cccc(C2C(C(=O)c3sc(C)nc3C)=C(O)C(=O)N2CCN2CCOCC2)c1OC (stereo not drawn) > 20.6 µM
COc1ccc(C(=O)N2CCCC(c3ccccc3)C2)cc1 (stereo not drawn) > 20.6 µM
FC(F)(F)c1cccc(N2CCc3cn[nH]c32)c1 > 20.6 µM
COc1cccc(C2/C(=C(\O)c3ccc4c(c3)OCCO4)C(=O)C(=O)N2CCN(C)C)c1 (stereo not drawn) > 20.6 µM
COc1ccc(C2/C(=C(/O)c3ccccc3)C(=O)C(=O)N2c2ncccn2)cc1OC (stereo not drawn) > 20.6 µM
Cn1ncc(N=Cc2ccccc2O)c1C(=O)N1CCOCC1 > 20.6 µM
CC(=O)N/C(=N/c1nc(C)cc(C)n1)Nc1ccc(NC(C)=O)cc1 > 20.6 µM
CSCCC(CO)NC(=O)OCc1ccccc1 (stereo not drawn) > 20.6 µM
COCCCN1C(=O)C(O)=C(C(=O)c2ccco2)C1c1ccc(Br)cc1 (stereo not drawn) > 20.6 µM
CCOC(=O)c1c(C(C#N)C#N)cc(C)nc1C > 20.6 µM
C/C=C/c1ccccc1OCc1ccc(C(=O)O)o1 > 20.6 µM
Nc1nnnn1/N=C/c1ccccn1 > 20.6 µM
CCOc1ccc(N=C2C(=O)N(CN3CCOCC3)c3ccccc32)cc1 > 20.6 µM
COc1nc(NS(=O)(=O)c2ccc(C)cc2)nc(C)c1Cl > 20.6 µM

Reference: PubChem BioAssay (NCATS)
